Assay results published in PubChem BioAssay (EPA / NIEHS).
The source made the active and inactive calls. How the source made its calls: active means hit-call score of the fitted dose curve at least 0.9, where 1 is the maximum; inactive means score below 0.9.

What was measured:
Conditions in all cases: mRNA level, 48 h; actives raise or lower the signal
[1] = read-out: Alpha-fetoprotein (AFP) gene, AFP (gene 174); assay: LTEA_HepaRG_AFP: Life Technologies and Expression Analysis (LTEA) Assay for Alpha-fetoprotein (AFP) gene using HepaRG (AID 2283472)
Outline: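 HepaRG, single lot; 48 h post-plating -> serum-free induction medium; cpd 8-pt, 100 uM top, half-log, 0.5% DMSO, duplicate, 48 h. RNA -> qRT-PCR AFP, norm ACTB/GAPDH/POLR2A. Bidirectional fit vs DMSO.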

[2] = read-out: BCL2L11 (gene 10018); assay: LTEA_HepaRG_BCL2L11: Life Technologies and Expression Analysis (LTEA) Assay for Bcl-2 (BCL2L11) gene using HepaRG (AID 2283473)
Outline: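 HepaRG, 48 h exposure, 8-pt half-log series from 100 uM in 0.5% DMSO, duplicates; qRT-PCR (Fluidigm TaqMan) for BCL2L11, housekeeping-normalized; bidirectional curve fit relative to DMSO baseline.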

[3] = read-out: Apolipoprotein A-V (APOA5) gene, APOA5 (gene 116519); assay: LTEA_HepaRG_APOA5: Life Technologies and Expression Analysis (LTEA) Assay for Apolipoprotein A-V (APOA5) gene using HepaRG (AID 2283474)
Outline: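 HepaRG, 48 h chemical exposure in serum-free induction medium, 8-pt half-log series (top 100 uM), 0.5% DMSO vehicle, duplicates. Readout: APOA5 mRNA by qRT-PCR, housekeeping-normalized; bidirectional fit vs DMSO baseline.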

[4] = read-out: Apoptosis regulator Bcl-2 (Homo sapiens) (UniProt P10415); assay: LTEA_HepaRG_BCL2: Life Technologies and Expression Analysis (LTEA) Assay for Bcl-2 gene using HepaRG (AID 2283475)
Outline: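 HepaRG, plated 48 h then switched to serum-free induction medium; dosed 48 h, 8 conc. (max 100 uM, half-log steps), duplicate, 0.5% DMSO. Lysis in RLT, RNA isolated, TaqMan qRT-PCR for BCL2; ACTB/GAPDH/POLR2A normalisation; bidirectional fit vs DMSO.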

[5] = read-out: Bcl-2 (BID) gene, BID (gene 637); assay: LTEA_HepaRG_BID: Life Technologies and Expression Analysis (LTEA) Assay for Bcl-2 (BID) gene using HepaRG (AID 2283476)
Outline: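 Transcript levels of BID, measured by qRT-PCR and normalized to three housekeeping genes, were fitted bidirectionally against DMSO controls. Cells were HepaRG, dosed 48 h at up to 100 uM.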

[6] = read-out: Caspase-3 (Homo sapiens) (UniProt P42574); assay: LTEA_HepaRG_CASP3: Life Technologies and Expression Analysis (LTEA) Assay for cysteine-aspartic acid protease (CASP3) using HepaRG (AID 2283477)
Outline: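 HepaRG, 48 h exposure, 8 conc. (top 100 uM, half-log steps, duplicate), 0.5% DMSO vehicle; qRT-PCR of CASP3 transcript, housekeeping-normalised (ACTB/GAPDH/POLR2A); bidirectional curve fit vs DMSO baseline.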

[7] = read-out: Cytochrome P450 (CYP24A1), CYP24A1 (gene 1591); assay: LTEA_HepaRG_CYP24A1: Life Technologies and Expression Analysis (LTEA) Assay for Cytochrome P450 (CYP24A1) using HepaRG (AID 2283478)
Outline: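 qRT-PCR read-out: CYP24A1 transcript levels normalized to three housekeeping genes, bidirectional curve fits against 0.5% DMSO baseline. Human HepaRG cells treated 48 h with chemicals at eight concentrations from 100 uM in half-log steps.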

[8] = read-out: Cytochrome P450 (CYP1A2), CYP1A2 (gene 1544); assay: LTEA_HepaRG_CYP1A2: Life Technologies and Expression Analysis (LTEA) Assay for Cytochrome P450 (CYP1A2) using HepaRG (AID 2283479)
Outline: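 HepaRG, 48 h exposure, top 100 uM, half-log 8-pt, 0.5% DMSO vehicle, duplicates. Readout: TaqMan qRT-PCR of CYP1A2 mRNA, housekeeping-normalized (ACTB/GAPDH/POLR2A). Gain/loss fit relative to DMSO baseline.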

[9] = read-out: cysteine-aspartic acid protease (CASP8), CASP8 (gene 841); assay: LTEA_HepaRG_CASP8: Life Technologies and Expression Analysis (LTEA) Assay for cysteine-aspartic acid protease (CASP8) using HepaRG (AID 2283480)
Outline: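 HepaRG, 48 h exposure, duplicate wells; 8 conc, half-log from 100 uM, 0.5% DMSO. Serum-free induction medium. CASP8 mRNA by TaqMan qRT-PCR, norm. ACTB/GAPDH/POLR2A; gain/loss fitted vs DMSO.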

[10] = read-out: Cytochrome P450 (CYP2B6), CYP2B6 (gene 1555); assay: LTEA_HepaRG_CYP2B6: Life Technologies and Expression Analysis (LTEA) Assay for Cytochrome P450 (CYP2B6) using HepaRG (AID 2283481)
Outline: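 Read-out is CYP2B6 mRNA by TaqMan qRT-PCR, normalized to three housekeeping genes and fitted bidirectionally against 0.5% DMSO baseline. Human HepaRG cells received test chemicals for 48 h, top concentration 100 uM, half-log dilutions.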

[11] = read-out: Cytochrome P450 2C19 (Homo sapiens) (UniProt P33261); assay: LTEA_HepaRG_CYP2C19: Life Technologies and Expression Analysis (LTEA) Assay for CYP2C19 using HepaRG (AID 2283482)
Outline: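 HepaRG, 48 h chemical exposure, 8-pt half-log series from 100 uM in 0.5% DMSO, duplicates. Readout: CYP2C19 mRNA by TaqMan qRT-PCR, housekeeping-normalized. Bidirectional fit vs DMSO baseline; phenobarbital 1mM as induction control.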

[12] = read-out: CYP2C8 (gene 1558); assay: LTEA_HepaRG_CYP2C8: Life Technologies and Expression Analysis (LTEA) Assay for CYP2C8 using HepaRG (AID 2283483)
Outline: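 CYP2C8 mRNA induction or loss, by qRT-PCR normalized to ACTB/GAPDH/POLR2A, is read in HepaRG cells after 48 h treatment. Concentrations run from 100 uM down in half-log dilutions, with 0.5% DMSO as vehicle and baseline.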

[13] = read-out: CYP2C9 (gene 1559); assay: LTEA_HepaRG_CYP2C9: Life Technologies and Expression Analysis (LTEA) Assay for CYP2C9 using HepaRG (AID 2283484)
Outline: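 Cells plated 48 h, switched to serum-free induction medium, then treated in duplicate for 48 h at eight concentrations (max 100 uM, 0.5% DMSO). RNA then analysed by qRT-PCR for CYP2C9; curves fitted in both directions relative to DMSO.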

[14] = read-out: CYP2E1 (gene 1571); assay: LTEA_HepaRG_CYP2E1: Life Technologies and Expression Analysis (LTEA) Assay for CYP2E1 using HepaRG (AID 2283485)
Outline: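 Human liver line HepaRG, plated 48 h, then serum-free induction medium + chemical x 48 h; 8-pt CRC from 100 uM, half-log, 0.5% DMSO, n=2. Readout: CYP2E1 mRNA qRT-PCR vs ACTB/GAPDH/POLR2A; bidirectional fit vs DMSO.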

[15] = read-out: CYP4A11 (gene 1579); assay: LTEA_HepaRG_CYP4A11: Life Technologies and Expression Analysis (LTEA) Assay for CYP4A11 using HepaRG (AID 2283486)
Outline: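 CYP4A11 transcript levels were quantified by TaqMan qRT-PCR after HepaRG human liver cells were treated for 48 hours with test chemicals (top 100 uM, half-log dilutions, 0.5% DMSO). Gain or loss of signal was fitted relative to DMSO.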

[16] = read-out: Cytochrome P450 3A4 (Homo sapiens) (UniProt P08684); assay: LTEA_HepaRG_CYP3A4: Life Technologies and Expression Analysis (LTEA) Assay for CYP3A4 using HepaRG (AID 2283487)
Outline: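 Differentiated HepaRG cells in serum-free induction medium exposed in duplicate for 48 h to 8 half-log concentrations up to 100 uM in 0.5% DMSO. CYP3A4 mRNA measured by qRT-PCR normalized to ACTB, GAPDH and POLR2A; bidirectional fit versus DMSO.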

[17] = read-out: DNA damage-inducible transcript 3 (DDIT3), DDIT3 (gene 1649); assay: LTEA_HepaRG_DDIT3: Life Technologies and Expression Analysis (LTEA) Assay for DNA damage-inducible transcript 3 (DDIT3) using HepaRG (AID 2283488)
Outline: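 HepaRG plated 48 h, switched to serum-free induction medium, dosed 48 h (100 uM top, half-log, 8 pts, 0.5% DMSO, n=2); RNA isolated; DDIT3 by qRT-PCR; bidirectional curve fit vs DMSO.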

[18] = read-out: Early growth response protein 1 (EGR1) transcription factor, EGR1 (gene 1958); assay: LTEA_HepaRG_EGR1: Life Technologies and Expression Analysis (LTEA) Assay for Early growth response protein 1 (EGR1) transcription factor using HepaRG (AID 2283490)
Outline: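 Read-out is EGR1 mRNA level by qRT-PCR, normalized to three housekeeping genes and analysed for gain or loss of signal against 0.5% DMSO. Source cells: human HepaRG, treated 48 h at up to 100 uM in half-log dilutions.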

[19] = read-out: Pro-epidermal growth factor (Homo sapiens) (UniProt P01133); assay: LTEA_HepaRG_EGF: Life Technologies and Expression Analysis (LTEA) Assay for Epidermal growth factor (EGF) using HepaRG (AID 2283489)
Outline: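 qRT-PCR readout of EGF transcript after 48 h chemical exposure of HepaRG cells; eight concentrations from 100 uM down in half-log steps, duplicate wells, 0.5% DMSO vehicle. Bidirectional curve fitting against DMSO baseline.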

[20] = read-out: Ezrin (EZR), EZR (gene 7430); assay: LTEA_HepaRG_EZR: Life Technologies and Expression Analysis (LTEA) Assay for Ezrin (EZR) using HepaRG (AID 2283491)
Outline: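 Differentiated human HepaRG cells, 48 h after plating, were exposed in serum-free induction medium for 48 hours to eight half-log concentrations up to 100 uM in 0.5% DMSO. EZR mRNA was measured by TaqMan qRT-PCR, normalized to ACTB, GAPDH and POLR2A, and fitted bidirectionally against DMSO.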

Measured: AC50

Chain of Caspase-3 (Homo sapiens) (P42574 whole entry, looked up): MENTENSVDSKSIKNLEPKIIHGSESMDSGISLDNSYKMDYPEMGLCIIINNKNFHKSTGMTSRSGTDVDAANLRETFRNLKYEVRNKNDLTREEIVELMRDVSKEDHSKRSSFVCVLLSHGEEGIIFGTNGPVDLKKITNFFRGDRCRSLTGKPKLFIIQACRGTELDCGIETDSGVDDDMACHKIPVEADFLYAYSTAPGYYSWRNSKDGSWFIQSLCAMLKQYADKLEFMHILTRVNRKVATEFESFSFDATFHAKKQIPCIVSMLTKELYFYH
Chain of Apoptosis regulator Bcl-2 (Homo sapiens) (P10415 whole entry, looked up): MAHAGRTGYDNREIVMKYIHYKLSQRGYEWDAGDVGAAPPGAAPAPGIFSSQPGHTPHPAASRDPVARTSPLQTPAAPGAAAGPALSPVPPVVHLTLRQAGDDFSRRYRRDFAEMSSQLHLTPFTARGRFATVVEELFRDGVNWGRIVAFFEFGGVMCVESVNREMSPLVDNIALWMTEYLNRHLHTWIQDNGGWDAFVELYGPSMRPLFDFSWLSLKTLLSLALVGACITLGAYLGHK
Chain of Cytochrome P450 2C19 (Homo sapiens) (P33261 whole entry, looked up): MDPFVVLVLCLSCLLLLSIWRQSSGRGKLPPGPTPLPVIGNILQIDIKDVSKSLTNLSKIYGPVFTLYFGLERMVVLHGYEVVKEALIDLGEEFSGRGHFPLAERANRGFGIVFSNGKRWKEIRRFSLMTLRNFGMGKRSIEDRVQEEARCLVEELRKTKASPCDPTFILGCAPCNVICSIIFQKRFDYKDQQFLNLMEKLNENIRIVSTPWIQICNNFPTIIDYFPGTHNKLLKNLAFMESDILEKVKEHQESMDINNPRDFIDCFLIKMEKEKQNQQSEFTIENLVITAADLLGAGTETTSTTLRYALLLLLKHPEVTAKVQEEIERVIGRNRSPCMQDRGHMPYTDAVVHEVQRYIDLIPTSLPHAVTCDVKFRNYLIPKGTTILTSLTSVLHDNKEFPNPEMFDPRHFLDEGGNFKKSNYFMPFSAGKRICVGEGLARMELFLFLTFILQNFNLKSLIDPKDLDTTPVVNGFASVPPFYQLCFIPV
Chain of Cytochrome P450 3A4 (Homo sapiens) (P08684 whole entry, looked up): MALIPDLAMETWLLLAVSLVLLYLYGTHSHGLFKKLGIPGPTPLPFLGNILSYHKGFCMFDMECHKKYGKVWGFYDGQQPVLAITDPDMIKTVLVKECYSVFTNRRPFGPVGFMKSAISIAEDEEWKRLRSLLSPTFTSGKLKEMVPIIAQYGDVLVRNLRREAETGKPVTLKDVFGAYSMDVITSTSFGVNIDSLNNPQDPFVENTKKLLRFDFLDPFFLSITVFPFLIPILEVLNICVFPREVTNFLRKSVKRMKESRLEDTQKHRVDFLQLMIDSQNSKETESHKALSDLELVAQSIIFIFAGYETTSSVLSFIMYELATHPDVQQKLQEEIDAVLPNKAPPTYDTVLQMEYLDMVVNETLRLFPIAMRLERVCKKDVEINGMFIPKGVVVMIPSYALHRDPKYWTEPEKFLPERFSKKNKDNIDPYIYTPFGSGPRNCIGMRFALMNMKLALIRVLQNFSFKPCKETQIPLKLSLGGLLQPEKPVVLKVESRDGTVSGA

NCc1cccc(C2CCN(C(=O)c3ccc(C#Cc4ccccc4F)o3)CC2)c1
inactive: [4] | [6] | [7] | [18]
active: [1] 83.7 µM | [2] 83.1 µM | [3] 80.5 µM | [5] 79.9 µM | [8] 90 µM | [9] 78 µM | [10] 83 µM | [11] 89.3 µM | [12] 94 µM | [13] 91.7 µM | [14] 79.3 µM | [15] 82.4 µM | [16] 75.2 µM | [17] 75.4 µM

Clc1ccccc1C(c1ccccc1)(c1ccccc1)n1ccnc1
inactive: [5] | [6] | [7] | [9]
active: [1] 20.1 µM | [2] 50 µM | [3] 20.8 µM | [4] 23 µM | [8] 7.26 µM | [10] 26 µM | [11] 27.4 µM | [12] 23.9 µM | [13] 93.4 µM | [14] 11.3 µM | [15] 15.8 µM | [17] 86.5 µM | [18] 71.5 µM

O=CCCCC=O
not listed: [16]
inactive: all other assays above
